Experimental data taken from PubChem BioAssay (EPA / NIEHS).
Where “and” joins values, the source holds several entries; their conditions need not be identical. Equal values may be shown once. Some compounds were tested as several samples or in several runs, with calls that do not always agree. Calls of active or inactive are those of the source. How the source made its calls: active means hit-call score of the fitted dose curve at least 0.9, where 1 is the maximum; inactive means score below 0.9.

What follows are compounds tested on Intercellular Adhesion Molecule 1 (ICAM1), ICAM1 (gene 3383) (assay: BSK_KF3CT_ICAM1: BioMAP Diversity Plus: KF3CT Assay for Intercellular Adhesion Molecule 1 (ICAM1) Biomarker Activity (AID 2283067)). Conditions: primary human keratinocytes with fibroblasts; actives raise or lower the signal.
In short: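 ELISA readout of ICAM-1; KF3CT human skin co-culture (keratinocytes + foreskin fibroblasts), 24 h post-dose; gain/loss fit vs DMSO baseline.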

SMILES	outcome	AC50
O=C(O)C(F)(F)C(F)(F)C(F)(F)C(F)(F)C(F)(F)C(F)(F)C(F)(F)F	inactive	–
CNC(=O)/C=C(\C)OP(=O)(OC)OC	inactive	–
CC1(c2ccc(Oc3ccccc3)cc2)OC(=O)N(Nc2ccccc2)C1=O (stereo not drawn)	inactive	–
O=C(Nc1ccccc1)Nc1cnns1	inactive	–
COP(=S)(OC)Oc1ccc([N+](=O)[O-])cc1	inactive	–
CNC(=O)Oc1cccc(N=CN(C)C)c1	inactive	–
CCCN(CCOc1c(Cl)cc(Cl)cc1Cl)C(=O)n1ccnc1	inactive	–
COC(=O)c1ccccc1S(=O)(=O)NC(=O)Nc1nc(C)nc(OC)n1	inactive	–
Cc1cc(C)nc(NC(=O)NS(=O)(=O)c2ccccc2C(=O)OC2COC2)n1	inactive	–
CCC(C)(C)C(=O)OC1=C(c2ccc(Cl)cc2Cl)C(=O)OC12CCCCC2	–	29.5 µM (active)
CNC(=O)Oc1ccccc1OC(C)C	inactive	–
Clc1ccccc1-c1nnc(-c2ccccc2Cl)nn1	inactive	–
O=C1c2ccccc2C(=O)N1SC(Cl)(Cl)Cl	inactive	–
Cc1[nH]c(=O)n(C(C)(C)C)c(=O)c1Cl	inactive	–
C[C@H]1[C@H](c2ccc(Cl)cc2)SC(=O)N1C(=O)NC1CCCCC1	inactive	–
COC(=O)c1ccccc1S(=O)(=O)NC(=O)N(C)c1nc(C)nc(OC)n1	inactive	–
CCc1ccc(C(=O)NN(C(=O)c2cc(C)cc(C)c2)C(C)(C)C)cc1	inactive	–
CC[C@H](C)[C@H]1O[C@]2(C=C[C@@H]1C)C[C@@H]1C[C@@H](C/C=C(\C)[C@@H](O[C@H]3C[C@H](OC)[C@@H](O[C@H]4C[C@H](OC)[C@@H](O)[C@H](C)O4)[C@H](C)O3)[C@@H](C)/C=C/C=C3\CO[C@@H]4[C@H](O)C(C)=C[C@@H](C(=O)O1)[C@]34O)O2 (tested in a mixture with another compound)	–	14.1 µM (active)
O=S(=O)(O)C(F)(F)C(F)(F)C(F)(F)C(F)(F)C(F)(F)C(F)(F)C(F)(F)C(F)(F)F	inactive	29.9 µM (active)
COP(=S)(OC)Oc1ccc(SC)c(C)c1	inactive	–
COC(=O)c1ccccc1CS(=O)(=O)NC(=O)Nc1nc(OC)cc(OC)n1	inactive	–
Oc1cc(Cl)ccc1Oc1ccc(Cl)cc1Cl	–	32.2 µM (active) [middle of 4 runs]
OCCOc1ccccc1	inactive	–
ClC1C(Cl)C(Cl)C(Cl)C(Cl)C1Cl (stereo not drawn)	inactive	–
CC(C)N(C(=O)COc1nnc(C(F)(F)F)s1)c1ccc(F)cc1	inactive	–

What follows are compounds tested on Interferon-gamma inducible Protein 10 (IP10), CXCL10 (gene 3627) (assay: BSK_KF3CT_IP10: BioMAP Diversity Plus: KF3CT Assay for Interferon-gamma inducible Protein 10 (IP10) Biomarker Activity (AID 2283068)). Conditions: primary human keratinocytes with fibroblasts; actives raise or lower the signal.
In short: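 In a primary skin co-culture of keratinocytes and fibroblasts, IP-10 is quantified by ELISA at 24 h after dosing. SRB staining of parallel wells monitors overt toxicity. Curves are fitted both directions against DMSO.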

SMILES	outcome	AC50
O=C(O)C(F)(F)C(F)(F)C(F)(F)C(F)(F)C(F)(F)C(F)(F)C(F)(F)F	inactive	–
CNC(=O)/C=C(\C)OP(=O)(OC)OC	inactive	–
CC1(c2ccc(Oc3ccccc3)cc2)OC(=O)N(Nc2ccccc2)C1=O (stereo not drawn)	inactive	–
O=C(Nc1ccccc1)Nc1cnns1	inactive	–
COP(=S)(OC)Oc1ccc([N+](=O)[O-])cc1	–	9.18 µM (active)
CNC(=O)Oc1cccc(N=CN(C)C)c1	inactive	–
CCCN(CCOc1c(Cl)cc(Cl)cc1Cl)C(=O)n1ccnc1	inactive	–
COC(=O)c1ccccc1S(=O)(=O)NC(=O)Nc1nc(C)nc(OC)n1	inactive	–
Cc1cc(C)nc(NC(=O)NS(=O)(=O)c2ccccc2C(=O)OC2COC2)n1	inactive	–
CCC(C)(C)C(=O)OC1=C(c2ccc(Cl)cc2Cl)C(=O)OC12CCCCC2	–	29.9 µM (active)
CNC(=O)Oc1ccccc1OC(C)C	inactive	–
Clc1ccccc1-c1nnc(-c2ccccc2Cl)nn1	inactive	–
O=C1c2ccccc2C(=O)N1SC(Cl)(Cl)Cl	–	26.8 µM (active)
Cc1[nH]c(=O)n(C(C)(C)C)c(=O)c1Cl	inactive	–
C[C@H]1[C@H](c2ccc(Cl)cc2)SC(=O)N1C(=O)NC1CCCCC1	inactive	–
COC(=O)c1ccccc1S(=O)(=O)NC(=O)N(C)c1nc(C)nc(OC)n1	inactive	–
CCc1ccc(C(=O)NN(C(=O)c2cc(C)cc(C)c2)C(C)(C)C)cc1	inactive	–
CC[C@H](C)[C@H]1O[C@]2(C=C[C@@H]1C)C[C@@H]1C[C@@H](C/C=C(\C)[C@@H](O[C@H]3C[C@H](OC)[C@@H](O[C@H]4C[C@H](OC)[C@@H](O)[C@H](C)O4)[C@H](C)O3)[C@@H](C)/C=C/C=C3\CO[C@@H]4[C@H](O)C(C)=C[C@@H](C(=O)O1)[C@]34O)O2 (tested in a mixture with another compound)	–	12.5 µM (active)
O=S(=O)(O)C(F)(F)C(F)(F)C(F)(F)C(F)(F)C(F)(F)C(F)(F)C(F)(F)C(F)(F)F	inactive	23.1 µM (active) [middle of 5 runs]
COP(=S)(OC)Oc1ccc(SC)c(C)c1	inactive	–
COC(=O)c1ccccc1CS(=O)(=O)NC(=O)Nc1nc(OC)cc(OC)n1	inactive	–
Oc1cc(Cl)ccc1Oc1ccc(Cl)cc1Cl	inactive	33.7 µM (active) and 29 µM (active)
OCCOc1ccccc1	inactive	–
ClC1C(Cl)C(Cl)C(Cl)C(Cl)C1Cl (stereo not drawn)	inactive	–
CC(C)N(C(=O)COc1nnc(C(F)(F)F)s1)c1ccc(F)cc1	–	30.8 µM (active)
